Screening results: PubChem BioAssay, The Scripps Research Institute Molecular Screening Center
hgDAF12 agonist = activates the H. glycines DAF-12 receptor ligand-binding domain; HEK293 GAL4-hgDAF12 UAS-luciferase reporter, agonist luminescence; normalized to butyrate control; AID 687014; actives 1.8% (n = 370,000); activation, % at 6.8 µM;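 active means activation above a cutoff set at the mean of all screened compounds plus 3 SD, cut at about 10% in these data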
GAA850 FXN act = activators of GAA850 frataxin (FXN) promoter | HEK293 lucGAA850 FXN promoter luciferase reporter, 24 h; percent of 10 µM SAHA response | activation, % at 6 µM | actives 0.56% (n = 360,000);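 active means activation above the average of all compounds screened plus 3 SD, cutoff fixed separately per campaign, cut at about 7.5% in these data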
ssDAF-12 act = activates DAF-12 receptor from parasite S. stercoralis; HEK293 ssDAF-12/GRIP1 lit1-tk-luc reporter, luminescence; % of 3 µM dafachronic acid response; activation, % at 6.8 µM; actives 1% (n = 370,000); AID 652126;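 active means activation above the mean over all tested compounds plus 3 SD, cut at about 0.9% in these data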
hcDAF-12 act = activators of H. contortus DAF-12 nuclear receptor; activation, % at 6.8 µM; HEK293 hcDAF-12 lit1-tk-luc reporter, luminescence; 0% DMSO, 100% Δ7-dafachronic acid; actives 1.4% (n = 370,000); AID 652067;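 active means activation above the mean of all tested compounds plus 3 SD, cut at about 5.5% in these data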
DAX1 inh-1 = inhibits human nuclear receptor DAX1 | HEK293 Gal4-DAX1 luciferase reporter, luminescence | inhibition, % at 6.75 µM | actives 0.99% (n = 340,000);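 active means inhibition above the mean over all tested compounds plus 3 SD, cut at about 4.2% in these data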;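 further: inhibition shows as a rise in luminescence from relieved DAX1 repression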
Target sequence (P51843 207-470 limits assumed): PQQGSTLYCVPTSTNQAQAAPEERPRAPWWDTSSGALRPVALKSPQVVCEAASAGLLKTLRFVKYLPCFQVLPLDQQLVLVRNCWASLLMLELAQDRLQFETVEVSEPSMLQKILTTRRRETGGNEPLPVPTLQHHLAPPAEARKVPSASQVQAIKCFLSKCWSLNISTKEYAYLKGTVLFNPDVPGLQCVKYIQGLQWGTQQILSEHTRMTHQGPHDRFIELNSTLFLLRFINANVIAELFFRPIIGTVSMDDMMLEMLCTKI
DAX1 inh-2 = blocks DAX1 repression of SF-1 activated StAR promoter | HEK293T StAR-luciferase reporter, SF-1/DAX-1 repression relief | inhibition, % at 6.8 µM | actives 1.1% (n = 370,000);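 active means inhibition above the mean over all tested compounds plus 3 SD, cut at about 3.6% in these data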;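 further: higher inhibition means more luminescence from relief of DAX-1 repression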
hgDAF12 conf = hgDAF-12 agonism, confirmation assay; HEK293 GAL4-hgDAF12 luciferase reporter, agonist mode; percent of butyrate response; activation, % at 6.8 µM; shares compounds with hgDAF12 agonist; actives 80% (n = 3,300); AID 743050;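 active means mean activation over triplicate wells above the hit cutoff derived from the earlier primary screen, cut at about 11% in these data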
LXRb DAF12 ctr = activates human LXR-beta, counter-screen for DAF-12 agonists; shares compounds with hgDAF12 agonist; HEK293 Gal4-LXR luciferase reporter, 24 h; activation, % at 6.8 µM; 3,300 tested, under 10 active; AID 743051;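 active means mean activation of the triplicate above a set limit carried over from the primary screen, none filed active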
Numbers stand for hits. In the library only some 4.5% were active in any assay of this set; here they are far more common.

COc1cccc(Cn2ncc3c4sc(S(C)=O)cc4n(C)c3c2=O)c1 (configuration not stated) was read as hgDAF12 agonist inactive, ssDAF-12 act inactive and hcDAF-12 act inactive.
`CCC(C)NC(=O)CNc1nnnn1-c1ccccc1` (configuration not stated) gave hgDAF12 agonist inactive, ssDAF-12 act inactive, hcDAF-12 act inactive and DAX1 inh-2 inactive.
For O=C(/C=C/Nc1ccc(Cc2ccc(N/C=C/C(=O)C(F)(F)F)cc2)cc1)C(F)(F)F the results were hgDAF12 agonist 13, GAA850 FXN act inactive, ssDAF-12 act inactive, hcDAF-12 act inactive, DAX1 inh-1 inactive, DAX1 inh-2 inactive, hgDAF12 conf inactive and LXRb DAF12 ctr inactive.
`O=C(O)CCn1c2ccccc2c2nc3ccccc3nc21` gave hgDAF12 agonist inactive, GAA850 FXN act inactive, ssDAF-12 act inactive, hcDAF-12 act inactive, DAX1 inh-1 inactive and DAX1 inh-2 inactive.
For COc1cc(SC)ccc1C(=O)Nc1ccc2ncccc2c1 the results were hgDAF12 agonist 15, GAA850 FXN act inactive, ssDAF-12 act 2.4, hcDAF-12 act inactive, DAX1 inh-1 inactive, DAX1 inh-2 inactive, hgDAF12 conf 17 and LXRb DAF12 ctr inactive.
Screening Cc1[nH]c2ccccc2c1C(=O)C(=O)N1CCCc2ccccc21 returned hgDAF12 agonist inactive, GAA850 FXN act inactive, ssDAF-12 act inactive, hcDAF-12 act inactive, DAX1 inh-1 inactive and DAX1 inh-2 inactive.
For COc1ccccc1N1CCN(C2=Nc3cccc4cccc2c34)CC1 the results were hgDAF12 agonist 13.5, GAA850 FXN act inactive, ssDAF-12 act inactive, hcDAF-12 act inactive, DAX1 inh-1 inactive, DAX1 inh-2 4.0, hgDAF12 conf inactive and LXRb DAF12 ctr inactive.
For O=C(Nc1nccs1)C(Br)C(Br)c1ccccc1 (configuration not stated) the results were hgDAF12 agonist 15.8, GAA850 FXN act inactive, ssDAF-12 act inactive, hcDAF-12 act 6.4, DAX1 inh-1 inactive, DAX1 inh-2 inactive, hgDAF12 conf 19.4 and LXRb DAF12 ctr inactive.
`COC(=O)CSc1nnc(-c2ccc(NS(=O)(=O)c3ccc(C(C)(C)C)cc3)cc2)o1` gave hgDAF12 agonist inactive, ssDAF-12 act inactive, hcDAF-12 act inactive and DAX1 inh-2 inactive.
`Cn1cc(Br)c(C(=O)NNC(=O)c2ccc(Br)cc2)n1` gave hgDAF12 agonist 13.9, GAA850 FXN act inactive, ssDAF-12 act inactive, hcDAF-12 act inactive, DAX1 inh-1 inactive, DAX1 inh-2 inactive, hgDAF12 conf inactive and LXRb DAF12 ctr inactive.
Screening O=C(Nc1ccc(NC(=O)c2ccc(Cl)cc2Cl)cc1)c1cccs1 returned hgDAF12 agonist inactive, GAA850 FXN act inactive, ssDAF-12 act inactive, hcDAF-12 act inactive, DAX1 inh-1 inactive and DAX1 inh-2 inactive.
For O=C(O)c1cc(N/N=C/C=C/c2ccccc2[N+](=O)[O-])ccc1Cl the results were hgDAF12 agonist 13.3, GAA850 FXN act inactive, ssDAF-12 act inactive, hcDAF-12 act inactive, DAX1 inh-1 inactive, DAX1 inh-2 inactive, hgDAF12 conf inactive and LXRb DAF12 ctr inactive.
CCC/C(=N/NC(=O)c1cccc(Cl)c1)c1ccccc1 was read as hgDAF12 agonist 16.6, GAA850 FXN act inactive, ssDAF-12 act inactive, hcDAF-12 act inactive, DAX1 inh-1 inactive, DAX1 inh-2 inactive, hgDAF12 conf inactive and LXRb DAF12 ctr inactive.
CC(C)(C)C(=O)c1c(N)[nH]c(C(=O)c2ccccc2)c1-c1ccc([N+](=O)[O-])cc1 was read as hgDAF12 agonist inactive, ssDAF-12 act inactive, hcDAF-12 act inactive and DAX1 inh-2 inactive.
Nc1cc2c(cc1Cl)-c1ccccc1C2=NO was read as hgDAF12 agonist 16, GAA850 FXN act inactive, ssDAF-12 act inactive, hcDAF-12 act inactive, DAX1 inh-1 inactive, DAX1 inh-2 inactive, hgDAF12 conf inactive and LXRb DAF12 ctr inactive.
`CCn1c(O)c(C=Nc2ccccc2)sc1=S` gave hgDAF12 agonist 16, ssDAF-12 act 0.9, hcDAF-12 act inactive, DAX1 inh-2 inactive, hgDAF12 conf 18 and LXRb DAF12 ctr inactive.
For COc1ccc(C2=NOC(CNC(N)=S)C2)cc1 (configuration not stated) the results were hgDAF12 agonist 13, GAA850 FXN act inactive, ssDAF-12 act inactive, hcDAF-12 act inactive, DAX1 inh-1 4.5, DAX1 inh-2 inactive, hgDAF12 conf 15 and LXRb DAF12 ctr inactive.
For CCCCN1CCN(C2=NC(=O)N(c3ccc(Br)cc3)C(=O)C2)CC1 the results were hgDAF12 agonist inactive, ssDAF-12 act inactive, hcDAF-12 act inactive and DAX1 inh-2 inactive.
`CCN(C(=O)[C@@H](C1CC1)[C@@H](O)c1ccc(Cl)cc1)c1ccccc1` gave hgDAF12 agonist inactive, ssDAF-12 act inactive, hcDAF-12 act inactive and DAX1 inh-2 inactive.
`O=C(NCc1ccccc1)[C@@H]1CCCN1C(=O)[C@H]1CCCN1C(=O)c1cc(F)cc(F)c1` gave hgDAF12 agonist inactive, ssDAF-12 act inactive, hcDAF-12 act inactive and DAX1 inh-2 inactive.
`c1ccc(C2Oc3ccccc3C3CC(c4cccs4)=NN32)cc1` (configuration not stated) gave hgDAF12 agonist 15.7, GAA850 FXN act inactive, ssDAF-12 act inactive, hcDAF-12 act inactive, DAX1 inh-1 inactive, DAX1 inh-2 inactive, hgDAF12 conf inactive and LXRb DAF12 ctr inactive.
COC(=O)C1CN(Cc2ccccc2)CCS(=O)(=O)N1Cc1cn(Cc2cccc(Cl)c2)nn1 (configuration not stated) was read as hgDAF12 agonist inactive, ssDAF-12 act inactive, hcDAF-12 act inactive and DAX1 inh-2 inactive.
For O=C(/C=C/Nc1ccc(Oc2ccccc2)cc1)c1ccco1 the results were hgDAF12 agonist 13.3, GAA850 FXN act inactive, ssDAF-12 act inactive, hcDAF-12 act inactive, DAX1 inh-1 inactive, DAX1 inh-2 3.8, hgDAF12 conf 23.4 and LXRb DAF12 ctr inactive.
O=c1oc2ccccc2cc1-c1cn2cccnc2n1 was read as hgDAF12 agonist 14.3, GAA850 FXN act inactive, ssDAF-12 act inactive, hcDAF-12 act inactive, DAX1 inh-1 inactive, DAX1 inh-2 4.1, hgDAF12 conf 18.1 and LXRb DAF12 ctr inactive.
For CCCCOCCCNC(=O)C[C@@H]1C(=O)N(Cc2ccc(OC)cc2)/C2=C/CCCCC[C@@]21C(=O)OCC the results were hgDAF12 agonist inactive, ssDAF-12 act inactive, hcDAF-12 act inactive and DAX1 inh-2 inactive.
